Results published in the supplement of paper PMC6555819.

tested on: VDR:RXRa (NR concentration 270 nM, RXRa partner concentration 90 nM); test: PBM binding z-score (relative to random genomic background probes); higher = stronger binding; sequences stand for … in GC…GCGATTGACAGCGTAGAATGAAGG
Procedure: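 Protein-binding microarray (Agilent 4x180K custom design, double-stranded 60-nt probes: 5' GC cap, 34-nt variable region, 24-nt constant primer region; full probe sequence given). Purified or IVT nuclear receptor:RXRα heterodimers (3:1 NR:RXRα, mostly 270:90 nM) or homodimers were incubated for 1 h in PBS with 2% milk and no ligand, then detected with Alexa488 antibodies. Fluorescence from o1-orientation probes (~5 replicates averaged) was converted to z-scores against 500 random hg19 background probes. Variable regions are seed direct-repeat (DR0–DR5) sites, all their single-nucleotide variants and half-site ablations.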

| Sequence | PBM binding z-score |
| --- | --- |
| ACAGACAGGAGATGAAGGTAACTCAGGCTATCAT | 0.143 |
| GCAGACAGGTGAAAGGCAGGTAACTCAGGGTGGC | -0.303 |
| TCTTGTAGAGCAACAGGAGGTTAAGAAAGATCGA | 0.0425 |
| CGAACGAGGGCATGCGTTGATAGCAAATGCCGAT | 0.672 |
| TAGCCTAGGTCAGTTCGGGCCAGTATACGCTATA | 0.785 |
| AGAATGAGGTTACCAAATATCAGGGAAACGCTTG | 1.34 |
| CCTTACGGGTCACTGACAGGTTATAGCCTTTGGA | 3.77 |
| ACTAGCAGGCCAAGTTTGGGCCACTCAAACAAAG | -0.648 |
| ACTATTAGTTGACTTAGCGCAACCGATACGACGC | 0.0494 |
| AGAGACAGGTGAGTGAAGGTAACTCAGCTGGACG | -0.141 |
| CGAACTAGGTCATTGACACGACAGTGAATAGTAA | 2.01 |
| GTAACGAGGGCATTCGAGTTGATAGCATGGCGAT | 3.62 |
| TCTAGTTGGTCACGGAGGTCACACAAGACGGGTA | 5.67 |
| CGTTCAAGGTCAAGGTCAGTGAAAGAGACTCGAA | 5 |
| TCTGTTAGGTCAACGATGGTCAGCTAATCTGCTA | 2.46 |
| TTACCAAAGTGAGCTGAGGTCGTTGATCCAACTC | 1.84 |
| GCTTGTAGATAAAGGTTAAGAAAGACTAAGCTAA | 0.626 |
| TCGAGTAGGTTGCCAATGGGGCATTCAGCTTTCT | -0.316 |
| ACTAGCAGGCCAAGGGCCACTCAAGATTAGTCCG | -0.798 |
| TCTTGTAGATCAATAGAGATTAAGAAAGTGCGCT | 0.285 |

| Sequence | PBM binding z-score |
| --- | --- |
| CCTCGGAGGACAACAGGAGGTCAGAGATGCCAGA | 2.29 |
| ACAGAGAGGTGATGAAGGTAACTCAGGCTATCAT | 0.7 |
| TCTTGTAGATCAAGCACGTTAAGAAAGCCTGAGT | 0.187 |
| CCTACTGGGCCATCAGGTCATTGATATCAACGTT | 1.81 |
| CCTTACGGGTCACGCGGTTATAGCACGACGAGCG | 4.4 |
| CGAACTAGGTTATTGACAGGACAGTGAATAGTAA | 0.204 |
| ACTTACGGGTCAACGAGGTTATAGCGCGCGTATA | 7.58 |
| TCGAGTAGGTTTCCAATGGGGCATTCAGCTTTCT | -0.464 |
| ACTCGGAGGACAAAGGTCAGAGTTACGCCAGTGA | 3.42 |
| CGTCAAAGTTCAAGATAACGTAACAGAAAGCAGC | 3.2 |
| GCTGCTAGGTCAAGTGATGGTCAGCTAAAGCTCG | 1.63 |
| CGAACTAGGTCAGAACAGGACAGTGTAGGATGAT | 0.86 |
| TCTTGTAGATCAACGGTTAAGAAAGCCGAAGCCT | 0.234 |
| AGAATGAGGTTACGAAAGATCAGGGAAACGCTTG | 1.52 |
| CCTAGCAGGCCAATCTGGGTCACTCTAGGCTTGA | 0.251 |
| AGTCAAAGTTCAGGTCGAGGTAACGTAAAGCACG | 3.41 |
| ATCTCTAGGTAACAAGTTCAGTGCAAGAGAGGAC | 1.79 |
| ATATGTAGGTTATCGGGTCATTCAATTTGCGCAT | 3.87 |
| CGTCCAAGATCAGCAGGTCAGTGAAAGCGACGTG | 0.173 |
| TCGAGTAGCTTAGTCGGGGCATTCAGCCAACATA | -0.32 |
